# MCF10A rerep – induces DNA re-replication in MCF 10a normal breast cells. MCF 10A DNA re-replication, Hoechst nuclear intensity, 48 h. Potency, µM (highest dose often 46.1 µM), without a hit: top-dose activity, positive = re-replication, usual class: activators. 2.9% of 350,000 active. AID 624296; further: % of control where 0% means no effect; nearly all actives have a fitted effect of over 50% in size
# KB-3-1 cytotox – KB-3-1 parental cell cytotoxicity. Potency, µM (series often up to 46.1 µM), hits mostly cytotoxic. AID 1347075. KB-3-1 viability, CellTiter-Glo ATP luminescence, 72 h. 1.4% of 400,000 active; further: on the % scale 0 is the no-effect control and ±100 the full control effect; nearly all actives have a fitted effect of over 60% in size
#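 KB-3-1 cells, DMEM (no phenol red) + 10% FBS; compound by pin transfer, 72 h, 37 °C. Readout: CellTiter-Glo luminescence after 10 min. Data normalized, curve-fitted.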
# RORg inh – blocks mouse ROR gamma transcriptional activity; P51450; Potency, µM (doses to about 53.6 µM), for inactives: at the highest dose activity change, negative = inhibition, usual class: inhibitors; Drosophila S2 Gal4-RORgamma UAS-luciferase reporter, 20 h; 5.4% of 310,000 active; further: on the % scale 0 is the no-effect control and ±100 the full control effect; nearly all actives have a fitted effect of over 60% in size
# Target sequence (P51450 whole entry, looked up, the tested form may be a part): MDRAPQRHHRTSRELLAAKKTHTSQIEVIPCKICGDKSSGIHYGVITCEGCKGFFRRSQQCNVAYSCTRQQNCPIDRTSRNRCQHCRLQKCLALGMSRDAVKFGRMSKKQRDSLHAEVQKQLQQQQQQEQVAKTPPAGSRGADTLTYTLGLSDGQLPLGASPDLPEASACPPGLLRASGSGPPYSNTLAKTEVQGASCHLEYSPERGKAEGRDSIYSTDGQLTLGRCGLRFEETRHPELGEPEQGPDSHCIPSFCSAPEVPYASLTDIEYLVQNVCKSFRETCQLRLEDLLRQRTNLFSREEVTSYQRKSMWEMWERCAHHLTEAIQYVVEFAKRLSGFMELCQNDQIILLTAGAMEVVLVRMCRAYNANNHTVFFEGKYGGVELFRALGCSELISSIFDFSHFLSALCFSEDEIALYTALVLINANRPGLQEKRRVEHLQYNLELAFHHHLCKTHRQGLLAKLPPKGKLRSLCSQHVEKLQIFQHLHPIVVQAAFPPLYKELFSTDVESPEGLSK
#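 Stably transfected Drosophila Schneider cells are the test system, with ROR gamma fused to Gal4 and luciferase under UAS control; luminescence is read after 20 hr of 700 uM copper sulfate induction at ambient temperature.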
# VP16 counter – counter-screen for ROR gamma inhibitors: Gal4-VP16 reporter; Potency, µM (top dose mostly 53.6 µM), without a hit: at the top dose activity, negative = inhibition, hits mostly inhibitors; AID 2546; Drosophila S2 Gal4-VP16 UAS-luciferase, luminescence, 20 h; 3.5% of 310,000 active;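 further: Gal4-VP16 expression switched on by copper sulfate through the metallothionein promoter; on the % scale 0 is the no-effect control and ±100 the full control effect; nearly all actives have a fitted effect of over 50% in size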
# KB-V1 MDR tox – kills drug-selected multidrug resistant KB-V1 cells | AID 1347076 | KB-V1 MDR cells viability, CellTiter-Glo, 72 h | 3.4% of 400,000 active | Potency, µM (titrated, usually from 46.1 µM), hits mostly cytotoxic; further: on the % scale 0 is the no-effect control and ±100 the full control effect; nearly all actives have a fitted effect of over 60% in size
#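 Luminescent ATP read-out (CellTiter-Glo, 10 min) measures survival of drug-selected KB-V1 MDR cells after 72 h, 37 degrees C compound exposure. Medium: phenol-red-free DMEM, 10% FBS. Values from fitted concentration-response curves.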
# SW480 rerep – inducers of DNA re-replication in SW480 colon cancer cells | 1.8% of 340,000 active | SW480 DNA re-replication, Hoechst DNA content imaging, 48 h | Potency, µM (series often up to 46.1 µM), for inactives: top-dose re-replication activation, usual class: activators | AID 624297; further: % of control where 0% means no effect; nearly all actives have a fitted effect of over 55% in size
#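 250 cells/well; 23 nL cpd via pin tool; 48 hr, 37 C, 5% CO2; Hoechst 40 min; imager read of total nuclear intensity, ex 405/em 500-530 nm.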
# * marks the source's active call; other numbers are inactive results; i = inactive; ? = inconclusive; / = no result given; ! = a repeat was not active; [ ] = another dose, or the depositor's remark. Only some compounds are listed: those with a hit (about 10% of all), similar ones and a draw of the others. The call rests on the fitted dose curve; in most records, active means well fitted curve in the direction sought with a large enough effect; inconclusive means small, poorly fitted or top-dose-only effect, or another doubt; inactive means no such curve, though single readings can be large; an effect the other way counts as inactive or inconclusive. Potency means the concentration at half of the fitted maximal effect.
SMILES,MCF10A rerep,KB-3-1 cytotox,RORg inh,VP16 counter,KB-V1 MDR tox,SW480 rerep
O=C(COC(=O)/C=C/c1ccccc1)Nc1ccc(Cl)cn1,0%,i,/,/,i,-11%
COc1ccc2c(c1)C(=O)[C@H](OC(=O)Nc1ccc(OC(F)F)cc1)[C@@H](c1ccc(OC)c(Br)c1)O2,/,/,1%,-5%,/,/
Cc1cnc2nc(-c3ccccc3)ccc2c1,/,i,/,/,i,/
CCOC(=O)N1CCC(NC(=O)CSCc2nc(-c3ccc(OC)cc3)oc2C)CC1,2%,i,-42%,-6%,?,20%
C=CCSc1nnc(COc2ccc(=O)n(-c3ccccc3)n2)n1CC,-8%,i,21%,0%,i,1%
N#CC1=C(S)N(c2ccccc2)C(c2ccco2)NC1=O (centres undefined),2%,i,25%,-4%,i,-2%
CCOc1cccc(NC(=O)c2sc3nc(-c4ccc(F)cc4)ccc3c2N)c1,/,i,/,/,i,/
Cc1ccc(C(=O)c2cc([N+](=O)[O-])ccc2N2CCCCC2)c(C)c1,?,0.82µM*,-15%[10 µM],-7%,1.6µM*,1.3µM*
COc1ccc(N2CCN(C(=O)COC(=O)[C@@H](NC(=O)OCc3ccccc3)C(C)C)CC2)cc1,4%,i,/,/,6.5µM*,-1%
CCCn1nnnc1NC(=O)COc1ccc(Cl)c(C)c1,4%,i,5µM*,4.5µM*,i,/
CCOc1ccc(/C=C2\SC(=S)N(CCC(=O)O)C2=O)cc1,2%,i,1.1µM*,-3%,i,-15%
Cc1cc(S(=O)(=O)c2ccc(Cl)cc2)nc(S(=O)(=O)c2ccc(Cl)cc2)c1C#N,/,9.2µM*,/,/,?,/
CCCN1CCN(C(=S)Nc2ccc(SC(F)F)cc2)CC1,19%,i,-45%,21%,i,0%
Cc1cc(C)cc(NC(=S)N(C)C)c1,-14%,i,10µM*,-21%,i,-11%
Cc1ccc2nc(SC(C)C(=O)Nc3cccc([N+](=O)[O-])c3)[nH]c2c1 (centres undefined),3%,?,7%,?,4.1µM*,-6%
Cn1c(=O)oc2cc(S(=O)(=O)NCCC(=O)Nc3ccc(F)cc3F)ccc21,/,i,/,/,i,/
CC(C)OCCCNC(=O)c1c(N)n(/N=C/c2ccccn2)c2nc3ccccc3nc12,4.1µM*,i,-21%,-3%,?,21µM*
CC1COC2=C1C(=O)C(=O)c1c2ccc2c1CCCC2(C)C (centres undefined),/,/,-10%,-10%,/,/
CC1=C(C(=O)Nc2ccc(C)c(C)c2)C2(CCCCCC2)OC1=O,/,i,/,/,i,/
COc1ccc(CCNC(=O)c2cc3c(=O)n4ccccc4nc3n(C3CCCCC3)c2=N)cc1,?,i,-37%,-6%,i,2.3µM*
CSc1nc(N)nc(SCC(=O)Nc2cccc(F)c2)c1C#N,?,?,18%,-10%,2.3µM*,?
CCCCCCCCN1C(=O)[C@H](CC(=O)N2CCN(C(=O)OCC)CC2)C[C@@]2(C(=O)OC)CCCCC=C12,/,i,/,/,?,/
COC(=O)C[C@H]1CC[C@H](NC(=O)c2cccc(F)c2)[C@@H](CO)O1,/,i,/,/,i,/
CCOC(=O)N/N=C\c1cccc(OC)c1OC/C=C/c1ccccc1,?,i,3%,-9%,?,?
Cc1ccccc1CSc1nc2n(n1)C(c1cccs1)C1=C(CCCC1=O)N2 (centres undefined),26µM*,i,6%,2%,?,?
SMILES,MCF10A rerep,KB-3-1 cytotox,RORg inh,VP16 counter,KB-V1 MDR tox,SW480 rerep
CCOc1ccccc1NC(=O)/C=C/C(N)=O,-3%,i,4.5µM*,5.6µM*,i,-2%
S=c1[nH]c2cc(Cl)ccc2s1,-3%,i,13µM*,?,i,-3%
C=C(C)CNC(=S)N/N=C/C1=CCC2CC1C2(C)C (centres undefined),?,?,0.79µM*,1.6µM*,?,11%
CCOC(=O)c1c(NC(=O)c2cc(-c3ccc(OC)cc3)on2)sc(C)c1C,/,i,/,/,i,/
CN1C(=O)c2ccc(N3CCCC3)cc2C1=O,-1%,i,?,?,?,-3%
CC1C/C(=N/Nc2nc3ccccc3[nH]2)CC(C)(C)C1 (centres undefined),?,i,3.2µM*,8.9µM*,i,?
COc1cccc(N=Nc2ccc3ccccc3c2O)c1,7%,i,8.9µM*,?,i,-6%
COc1ccccc1OCCn1c(=S)[nH]c2ccccc21,?,?,10µM*,10µM*,23µM*,?
S=c1[nH]nc(-c2cccnc2)n1/N=C/C=C/c1ccccc1,-2%,i,4.5µM*,?,i,0%
Cn1cccc1C(=O)N1CCC2(CC1)CCN(c1ccncc1)CC2,/,/,-11%,-5%,/,/
O=c1oc2ccccc2cc1-c1cn2cccnc2n1,9%,i,?,?,i,-7%
Cc1ccc(SCc2cc(=O)[nH]c(Nc3nc(C)c4cccc(C)c4n3)n2)cc1,-6%,i,-32%,3%,21µM*,-1%
N#Cc1c([N+](=O)[O-])cc([N+](=O)[O-])cc1S(=O)(=O)Cc1ccccc1,?,23µM*,/,/,?,5.2µM*
O=C(NC(=S)N1CCCC1)c1ccccc1,?,i,4µM*,7.1µM*,i,-2%
CC1CN(c2ccc([N+](=O)[O-])c(NCCOc3ccc(Cl)cc3)c2)CC(C)N1 (centres undefined),10%,i,?,18µM*,i,-9%

# Assay outcomes from PubChem.
